From the supplement of paper PMC11732987, “Enantioselective OTUD7B fragment discovery through chemoproteomics screening and high-throughput optimisation” (Communications Chemistry, 2025)
Values without a mark were called inactive.

How the values were obtained:
Assay in all cases: log2 ratio of Biotin-Ahx-Ub-VS probe labelling (compound/DMSO); higher = less target engagement, active = hit call of the paper (q ≤ 0.05, log2 ratio ≤ -1)
Details in all cases: treatment time: 3 h
[1] = compound: CN(Cc1cccc(Br)c1)C(=O)CCl
How it was run: (§1)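 For activity-based profiling, 495 µg portions of HEK293T lysate in Tris/CHAPS/IGEPAL buffer with protease inhibitors were treated in triplicate with compound at 50 or 200 µM or with DMSO for 3 h. A 1 h incubation with Biotin-Ahx-Ub-VS (0.5 µM final) followed, then NeutrAvidin enrichment, LysC and trypsin digestion and diaPASEF LC-MS/MS. The compound/DMSO base-two log ratios were averaged from median-normalised label-free quantities using an unpaired t-test. Proteins needed at least 2 unique peptides to be included.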

[2] = compound: CN(Cc1cccc(OCc2ccccc2C)c1)C(=O)CCl
How it was run: as §1

[3] = compound: CN(Cc1ccccc1)C(=O)CCl
How it was run: as §1

[4] = compound: COc1ccc(CN(C)C(=O)CCl)cc1
How it was run: as §1

[5] = compound: COc1cccc(CN(CCCc2ccccc2)C(=O)CCl)c1
How it was run: as §1

[6] = compound: ClCC(=O)N1CCc2cc(Cl)c(Cl)cc2C1
How it was run: as §1

[7] = compound: ClCC(=O)N1CCc2nc(ncc2C1)-c1ccccc1
How it was run: as §1

[8] = compound: ClCC(=O)N1CCc2nocc2C1
How it was run: as §1

[9] = compound: ClCC(=O)N1CCc2scc(Br)c2C1
How it was run: as §1

[10] = compound: ClCC(=O)NC(C1CCCC1)c1cccs1
How it was run: as §1

[11] = compound: ClCC(=O)NC1CCCc2ccccc12
How it was run: as §1

[12] = compound: ClCC(=O)NC1CCOc2ccc(Cl)cc12
How it was run: as §1

[13] = compound: ClCC(=O)NC1CCSc2ccccc12
How it was run: as §1

[14] = compound: ClCC(=O)N[C@H]1CCCc2ccccc12
How it was run: as §1

[15] = compound: Fc1ccc(N2CCN(c3nc4c(CN(C(CCl)=O)CC4)cn3)CC2)cc1.Cl.Cl
How it was run: as §1

UniProt Q13107, sequence (Q13107 whole entry): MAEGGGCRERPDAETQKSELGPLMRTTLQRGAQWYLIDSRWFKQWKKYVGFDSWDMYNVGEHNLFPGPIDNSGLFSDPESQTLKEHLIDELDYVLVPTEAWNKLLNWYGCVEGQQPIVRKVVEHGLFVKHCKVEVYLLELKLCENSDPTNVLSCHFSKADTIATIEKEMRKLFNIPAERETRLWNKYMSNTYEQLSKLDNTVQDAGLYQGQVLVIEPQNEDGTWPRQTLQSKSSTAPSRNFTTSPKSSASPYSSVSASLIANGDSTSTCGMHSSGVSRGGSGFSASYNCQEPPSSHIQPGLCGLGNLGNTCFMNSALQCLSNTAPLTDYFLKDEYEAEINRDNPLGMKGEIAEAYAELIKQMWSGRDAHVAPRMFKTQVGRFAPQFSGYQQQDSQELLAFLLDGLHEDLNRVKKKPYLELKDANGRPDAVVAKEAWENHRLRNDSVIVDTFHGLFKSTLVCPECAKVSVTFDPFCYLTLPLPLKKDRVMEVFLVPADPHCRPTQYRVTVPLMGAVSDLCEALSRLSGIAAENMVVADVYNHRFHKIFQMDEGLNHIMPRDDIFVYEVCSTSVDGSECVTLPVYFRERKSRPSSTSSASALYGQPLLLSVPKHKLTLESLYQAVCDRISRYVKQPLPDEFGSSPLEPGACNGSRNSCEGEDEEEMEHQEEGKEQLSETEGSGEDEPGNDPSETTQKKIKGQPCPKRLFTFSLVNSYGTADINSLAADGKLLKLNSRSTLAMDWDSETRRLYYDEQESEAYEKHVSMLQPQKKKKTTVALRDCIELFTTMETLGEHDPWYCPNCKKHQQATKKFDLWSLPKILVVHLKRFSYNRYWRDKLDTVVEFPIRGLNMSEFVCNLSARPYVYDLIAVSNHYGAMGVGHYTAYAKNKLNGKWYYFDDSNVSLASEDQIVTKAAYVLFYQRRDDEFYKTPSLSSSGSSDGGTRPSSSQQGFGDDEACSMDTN
UniProt Q93008, sequence (Q93008 whole entry): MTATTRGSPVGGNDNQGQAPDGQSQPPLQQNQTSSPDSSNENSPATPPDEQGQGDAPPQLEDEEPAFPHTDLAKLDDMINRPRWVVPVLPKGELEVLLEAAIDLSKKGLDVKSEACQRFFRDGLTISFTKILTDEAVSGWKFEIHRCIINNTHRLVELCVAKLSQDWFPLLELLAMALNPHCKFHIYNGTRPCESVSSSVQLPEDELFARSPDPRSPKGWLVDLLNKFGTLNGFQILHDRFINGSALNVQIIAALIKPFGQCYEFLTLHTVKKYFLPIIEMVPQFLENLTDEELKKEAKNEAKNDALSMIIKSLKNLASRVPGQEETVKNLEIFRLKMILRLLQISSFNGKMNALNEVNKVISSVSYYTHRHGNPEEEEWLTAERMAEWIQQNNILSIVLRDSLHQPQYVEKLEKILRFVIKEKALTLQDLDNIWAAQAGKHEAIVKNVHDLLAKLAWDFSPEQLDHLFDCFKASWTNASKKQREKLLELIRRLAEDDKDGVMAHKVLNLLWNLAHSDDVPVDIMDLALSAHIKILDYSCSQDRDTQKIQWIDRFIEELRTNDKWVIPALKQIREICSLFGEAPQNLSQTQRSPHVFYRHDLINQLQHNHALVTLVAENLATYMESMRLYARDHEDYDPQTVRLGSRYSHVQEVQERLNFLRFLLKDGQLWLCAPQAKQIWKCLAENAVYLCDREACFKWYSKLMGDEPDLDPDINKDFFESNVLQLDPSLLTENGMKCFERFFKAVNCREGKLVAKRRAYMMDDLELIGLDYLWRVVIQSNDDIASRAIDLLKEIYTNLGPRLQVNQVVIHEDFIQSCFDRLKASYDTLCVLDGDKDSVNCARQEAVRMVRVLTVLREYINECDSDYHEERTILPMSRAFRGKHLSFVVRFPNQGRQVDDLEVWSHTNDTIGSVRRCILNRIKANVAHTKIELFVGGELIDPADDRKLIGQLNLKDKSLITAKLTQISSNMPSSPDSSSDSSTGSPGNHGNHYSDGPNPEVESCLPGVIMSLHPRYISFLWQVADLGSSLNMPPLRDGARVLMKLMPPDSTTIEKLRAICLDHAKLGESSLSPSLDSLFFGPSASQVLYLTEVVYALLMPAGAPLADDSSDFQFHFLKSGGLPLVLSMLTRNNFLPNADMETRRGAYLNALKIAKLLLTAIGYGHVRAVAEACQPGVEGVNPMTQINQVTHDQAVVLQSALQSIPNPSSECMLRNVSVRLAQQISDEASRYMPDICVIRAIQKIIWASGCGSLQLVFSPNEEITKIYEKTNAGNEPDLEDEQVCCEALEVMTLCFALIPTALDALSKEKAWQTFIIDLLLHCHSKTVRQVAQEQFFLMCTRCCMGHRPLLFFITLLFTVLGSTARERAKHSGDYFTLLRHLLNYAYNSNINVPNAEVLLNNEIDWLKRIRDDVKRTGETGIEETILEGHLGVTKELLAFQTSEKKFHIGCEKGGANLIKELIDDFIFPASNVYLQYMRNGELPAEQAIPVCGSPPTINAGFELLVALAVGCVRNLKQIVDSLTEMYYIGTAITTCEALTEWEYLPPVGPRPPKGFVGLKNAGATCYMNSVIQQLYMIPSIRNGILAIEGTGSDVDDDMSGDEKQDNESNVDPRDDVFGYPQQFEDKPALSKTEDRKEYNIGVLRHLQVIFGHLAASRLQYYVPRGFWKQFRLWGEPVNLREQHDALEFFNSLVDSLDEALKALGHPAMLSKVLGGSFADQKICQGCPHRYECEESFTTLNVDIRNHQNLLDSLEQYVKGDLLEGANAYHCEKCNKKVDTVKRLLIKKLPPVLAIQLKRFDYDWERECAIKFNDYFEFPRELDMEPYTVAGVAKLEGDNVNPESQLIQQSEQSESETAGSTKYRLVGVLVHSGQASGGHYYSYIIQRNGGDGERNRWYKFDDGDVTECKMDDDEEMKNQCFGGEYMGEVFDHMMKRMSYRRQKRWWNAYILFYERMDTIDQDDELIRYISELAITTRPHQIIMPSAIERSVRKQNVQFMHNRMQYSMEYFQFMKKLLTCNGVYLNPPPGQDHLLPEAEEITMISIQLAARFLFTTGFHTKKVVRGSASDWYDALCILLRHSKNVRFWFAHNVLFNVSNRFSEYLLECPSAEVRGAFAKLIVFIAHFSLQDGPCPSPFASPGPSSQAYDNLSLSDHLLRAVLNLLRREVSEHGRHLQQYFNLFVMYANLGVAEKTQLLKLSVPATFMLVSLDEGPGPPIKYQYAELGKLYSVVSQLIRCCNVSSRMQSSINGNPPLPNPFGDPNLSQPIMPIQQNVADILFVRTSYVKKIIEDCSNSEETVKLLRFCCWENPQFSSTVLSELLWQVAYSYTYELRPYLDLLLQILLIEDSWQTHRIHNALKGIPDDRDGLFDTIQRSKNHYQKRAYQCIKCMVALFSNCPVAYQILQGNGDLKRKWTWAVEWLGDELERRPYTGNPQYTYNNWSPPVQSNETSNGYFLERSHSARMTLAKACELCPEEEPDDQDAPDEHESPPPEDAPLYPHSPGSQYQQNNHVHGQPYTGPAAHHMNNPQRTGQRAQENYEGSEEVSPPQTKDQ
UniProt P09936, sequence (P09936 whole entry, looked up): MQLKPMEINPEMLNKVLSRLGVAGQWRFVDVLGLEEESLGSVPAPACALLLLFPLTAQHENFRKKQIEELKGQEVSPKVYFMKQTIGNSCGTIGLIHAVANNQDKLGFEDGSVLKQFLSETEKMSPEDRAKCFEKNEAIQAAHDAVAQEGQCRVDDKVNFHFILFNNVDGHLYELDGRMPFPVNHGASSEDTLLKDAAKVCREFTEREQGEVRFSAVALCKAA
UniProt P54252, sequence (P54252 whole entry): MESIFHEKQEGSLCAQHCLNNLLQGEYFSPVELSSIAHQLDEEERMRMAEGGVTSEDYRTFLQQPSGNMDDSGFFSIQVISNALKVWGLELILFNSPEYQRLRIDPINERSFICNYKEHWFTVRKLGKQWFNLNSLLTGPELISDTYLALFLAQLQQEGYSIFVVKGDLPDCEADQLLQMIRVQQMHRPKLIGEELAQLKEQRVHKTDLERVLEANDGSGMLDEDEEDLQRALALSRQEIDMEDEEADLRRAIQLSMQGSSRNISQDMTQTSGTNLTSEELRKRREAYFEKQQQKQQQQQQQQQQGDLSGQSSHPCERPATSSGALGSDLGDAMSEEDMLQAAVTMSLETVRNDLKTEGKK
UniProt O15372, sequence (O15372 whole entry): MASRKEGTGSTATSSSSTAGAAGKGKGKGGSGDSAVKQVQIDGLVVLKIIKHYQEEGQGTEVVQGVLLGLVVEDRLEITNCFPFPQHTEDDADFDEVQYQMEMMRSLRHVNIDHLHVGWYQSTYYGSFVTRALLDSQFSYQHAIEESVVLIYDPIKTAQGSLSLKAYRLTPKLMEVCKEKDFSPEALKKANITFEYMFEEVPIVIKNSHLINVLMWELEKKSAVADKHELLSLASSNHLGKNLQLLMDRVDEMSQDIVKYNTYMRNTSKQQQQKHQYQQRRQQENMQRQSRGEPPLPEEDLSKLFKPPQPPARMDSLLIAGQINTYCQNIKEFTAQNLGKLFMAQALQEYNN

| Target | log2 ratio of Biotin-Ahx-Ub-VS probe labelling ([1]; compound concentration: 50uM) | log2 ratio of Biotin-Ahx-Ub-VS probe labelling ([1]; compound concentration: 200uM) | log2 ratio of Biotin-Ahx-Ub-VS probe labelling ([2]; compound concentration: 50uM) | log2 ratio of Biotin-Ahx-Ub-VS probe labelling ([2]; compound concentration: 200uM) | log2 ratio of Biotin-Ahx-Ub-VS probe labelling ([3]; compound concentration: 50uM) | log2 ratio of Biotin-Ahx-Ub-VS probe labelling ([3]; compound concentration: 200uM) | log2 ratio of Biotin-Ahx-Ub-VS probe labelling ([4]; compound concentration: 50uM) | log2 ratio of Biotin-Ahx-Ub-VS probe labelling ([4]; compound concentration: 200uM) | log2 ratio of Biotin-Ahx-Ub-VS probe labelling ([5]; compound concentration: 50uM) | log2 ratio of Biotin-Ahx-Ub-VS probe labelling ([5]; compound concentration: 200uM) | log2 ratio of Biotin-Ahx-Ub-VS probe labelling ([6]; compound concentration: 50uM) | log2 ratio of Biotin-Ahx-Ub-VS probe labelling ([6]; compound concentration: 200uM) | log2 ratio of Biotin-Ahx-Ub-VS probe labelling ([7]; compound concentration: 50uM) | log2 ratio of Biotin-Ahx-Ub-VS probe labelling ([7]; compound concentration: 200uM) | log2 ratio of Biotin-Ahx-Ub-VS probe labelling ([8]; compound concentration: 50uM) | log2 ratio of Biotin-Ahx-Ub-VS probe labelling ([8]; compound concentration: 200uM) | log2 ratio of Biotin-Ahx-Ub-VS probe labelling ([9]; compound concentration: 50uM) | log2 ratio of Biotin-Ahx-Ub-VS probe labelling ([9]; compound concentration: 200uM) | log2 ratio of Biotin-Ahx-Ub-VS probe labelling ([10]; compound concentration: 50uM) | log2 ratio of Biotin-Ahx-Ub-VS probe labelling ([10]; compound concentration: 200uM) | log2 ratio of Biotin-Ahx-Ub-VS probe labelling ([11]; compound concentration: 50uM) | log2 ratio of Biotin-Ahx-Ub-VS probe labelling ([11]; compound concentration: 200uM) | log2 ratio of Biotin-Ahx-Ub-VS probe labelling ([12]; compound concentration: 50uM) | log2 ratio of Biotin-Ahx-Ub-VS probe labelling ([12]; compound concentration: 200uM) | log2 ratio of Biotin-Ahx-Ub-VS probe labelling ([13]; compound concentration: 50uM) | log2 ratio of Biotin-Ahx-Ub-VS probe labelling ([13]; compound concentration: 200uM) | log2 ratio of Biotin-Ahx-Ub-VS probe labelling ([14]; compound concentration: 50uM) | log2 ratio of Biotin-Ahx-Ub-VS probe labelling ([14]; compound concentration: 200uM) | log2 ratio of Biotin-Ahx-Ub-VS probe labelling ([15]; compound concentration: 50uM) | log2 ratio of Biotin-Ahx-Ub-VS probe labelling ([15]; compound concentration: 200uM) |
| --- | --- | --- | --- | --- | --- | --- | --- | --- | --- | --- | --- | --- | --- | --- | --- | --- | --- | --- | --- | --- | --- | --- | --- | --- | --- | --- | --- | --- | --- | --- |
| UCHL1 (UniProt P09936) | -0.0723 | 0.424 | -0.437 | -0.268 | -0.373 | -0.192 | -0.293 | 0.0271 | 0.0165 | 0.0676 | 0.153 | -0.0523 | 0.109 | -0.0372 | -0.379 | -0.3 | -0.0189 | -0.0895 | -0.0993 | -0.00199 | -0.0609 | 0.151 | -0.516 | -0.228 | 0.0655 | -0.146 | -0.0596 | -0.223 | 0.0885 | -0.474 |
| ATXN3 (UniProt P54252) | -0.252 | -0.624 | -0.719 | -1.1 (active) | -0.361 | -0.872 | -0.229 | -0.842 | -0.391 | -0.729 | -0.915 | -2.63 (active) | -0.221 | -1.26 (active) | -0.325 | -1.08 (active) | -0.485 | -1.78 (active) | 0.0786 | -0.141 | -0.0534 | -0.164 | -0.0955 | -0.25 | 0.24 | -0.293 | -0.316 | -0.596 | -0.648 | -2.72 (active) |
| USP9X (UniProt Q93008) | -0.128 | -0.446 | -0.553 | -1.59 (active) | -0.193 | -0.435 | -0.101 | -0.202 | -0.221 | -1.31 (active) | -0.225 | -1.96 (active) | 0.0933 | -0.622 | -0.15 | -0.284 | -0.229 | -1.13 (active) | -0.00568 | -0.248 | -0.0287 | -0.0252 | -0.131 | -0.237 | 0.0883 | -0.151 | 0.0465 | -0.214 | -0.231 | -1.53 (active) |
| USP4 (UniProt Q13107) | -0.457 | 0.551 | 0.0716 | -1.72 (active) | -0.596 | -0.256 | -0.643 | 0.475 | 0.418 | -0.294 | 0.245 | -1.88 (active) | 0.281 | -1.65 (active) | -0.605 | 0.447 | 0.067 | -0.445 | -1.38 (active) | -0.493 | 0.337 | -0.155 | -0.21 | 0.596 | -0.0317 | -0.104 | -0.54 | -0.195 | -0.32 | 0.659 |
| EIF3H (UniProt O15372) | -0.0499 | -0.495 | -0.0626 | -0.0695 | -0.0247 | -0.0426 | -0.128 | 0.0275 | 0.0566 | 0.0114 | -0.344 | 0.309 | -0.162 | 0.025 | 0.0895 | -0.349 | -0.0247 | 0.0406 | -0.136 | 0.0107 | -0.0316 | -0.379 | -0.141 | -0.0932 | -0.0985 | -0.00068 | -0.109 | 0.0728 | 0.0328 | -0.126 |
